Screening data as filed in PubChem.
SMARCA2 act = increases SMARCA2 function in MMTV reporter cells. MG213 cells, MMTV-luciferase reporter, dexamethasone, overnight. activation, % at 9.1 µM. 370,000 tested, 1% active; in the data active = activation above about 7.8%;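 note: 0% = vehicle wells and 100% = reference activator wells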
ssDAF12 agonist = activators of S. stercoralis DAF-12 nuclear receptor. HEK293 ssDAF-12/GRIP1 lit1-tk-luc reporter, luminescence; % of 3 µM dafachronic acid response. activation, % at 6.8 µM. 370,000 tested, 1% active;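 active = activation above the mean over all tested compounds plus 3 SD, cut at about 0.9% in these data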;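 note: 0% = DMSO-only wells and 100% = 3 µM delta7-dafachronic acid wells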
hcDAF12 agonist = activates DAF-12 receptor from parasite H. contortus. HEK293 hcDAF-12 lit1-tk-luc reporter, luminescence; 0% DMSO, 100% Δ7-dafachronic acid. activation, % at 6.8 µM. 370,000 tested, 1.4% active;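 active = activation above the mean of all tested compounds plus 3 SD, cut at about 5.5% in these data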;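 note: 100% = response to 3 µM Δ7-dafachronic acid high control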
DAX1 inh = inhibitors of DAX1 repression of SF-1 activated StAR promoter. HEK293T StAR-luciferase reporter, SF-1/DAX-1 repression relief. inhibition, % at 6.8 µM. 370,000 tested, 1.1% active;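 active = inhibition above the mean over all tested compounds plus 3 SD, cut at about 3.6% in these data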;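 note: 0% = DAX-1 cells with DMSO and 100% = cells lacking DAX-1 with DMSO; higher inhibition means more luminescence from relief of DAX-1 repression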
hgDAF-12 ag = activates the H. glycines DAF-12 receptor ligand-binding domain. HEK293 GAL4-hgDAF12 UAS-luciferase reporter, agonist luminescence; normalized to butyrate control. activation, % at 6.8 µM. 370,000 tested, 1.8% active. AID 687014;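 active = activation above a cutoff set at the mean of all screened compounds plus 3 SD, cut at about 10% in these data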;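 note: 0% = DMSO wells and 100% = sodium butyrate wells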
hgDAF12 conf = confirmation of H. glycines DAF-12 agonists. shares compounds with hgDAF-12 ag. HEK293 GAL4-hgDAF12 luciferase reporter, agonist mode; percent of butyrate response. activation, % at 6.8 µM. 3,300 tested, 80% active. AID 743050;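 active = mean activation over triplicate wells above the hit cutoff derived from the earlier primary screen, cut at about 11% in these data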;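 note: 0% = DMSO low control and 100% = 2 mM sodium butyrate high control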
LXRb DAF12 ctr = counter-screen for DAF-12 agonists: agonists of human LXR-beta; shares compounds with hgDAF-12 ag; HEK293 Gal4-LXR luciferase reporter, 24 h; activation, % at 6.8 µM; 3,300 tested, under 10 active; AID 743051;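 active = mean activation of the triplicate above a set limit carried over from the primary screen, none filed active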
Target sequence (P55055 whole entry, looked up, the tested form may be a part): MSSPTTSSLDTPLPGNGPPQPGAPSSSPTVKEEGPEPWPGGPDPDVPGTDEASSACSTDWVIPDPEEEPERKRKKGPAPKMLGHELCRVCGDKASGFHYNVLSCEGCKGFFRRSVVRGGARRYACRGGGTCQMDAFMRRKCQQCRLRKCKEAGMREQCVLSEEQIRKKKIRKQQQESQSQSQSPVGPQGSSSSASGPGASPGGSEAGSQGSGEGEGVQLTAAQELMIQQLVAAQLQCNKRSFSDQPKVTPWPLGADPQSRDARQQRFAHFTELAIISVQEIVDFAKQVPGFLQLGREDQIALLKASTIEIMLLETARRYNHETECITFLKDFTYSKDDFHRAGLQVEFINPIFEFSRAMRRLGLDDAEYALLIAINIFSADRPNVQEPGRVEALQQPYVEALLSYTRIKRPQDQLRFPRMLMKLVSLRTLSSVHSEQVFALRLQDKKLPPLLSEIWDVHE
Active calls of the source: *; . = no result shown. A selection: hits, their analogues and other compounds. The true share with any hit is near 4.2%.

SMILES	SMARCA2 act	ssDAF12 agonist	hcDAF12 agonist	DAX1 inh	hgDAF-12 ag	hgDAF12 conf	LXRb DAF12 ctr
Cc1ccc2nc(NC(=O)c3ccc(Br)o3)sc2c1	7	1	6.3*	2	15*	17*	1
CC1Oc2ccccc2C=C1/C=N/NC(=O)c1ccccc1 (stereo unspecified)	1	-1	2	2	14*	9	0
CCc1nc(SCc2ccc(OC)cc2)n[nH]1	-1	-1	2	1	4	.	.
Cc1cc(OCc2cc(C(=O)NC(C)c3cnn(C)c3)no2)cc(C)c1Cl (stereo unspecified)	4	0	4	2	16*	13*	1
Cc1ccc(-c2nc(C#N)c(NCc3ccco3)o2)cc1	3	0	1	2	14*	16*	0
CN(C)Cc1c(C(C)(C)O)[nH]c2cc(F)ccc12	2	0	-1	1	-2	.	.
COc1ccc(/C=C/C(=O)c2ccccc2)c(OC)c1	7	1	5	2	14*	14*	1
Cc1cccc(-c2ccc([N+](=O)[O-])cc2CN2CCN(c3ncc(Cc4ccccc4)cn3)CC2)c1	-4	-1	0	1	4	.	.
Cc1ccc(-c2nnc(SCC(=O)Nc3nccs3)n2N)cc1	-4	-1	1	0	1	.	.
CCCOc1ccc(-c2c(=O)n(O)c3ccccc3[n+]2[O-])cc1	4	-1	6.2*	4.5*	20*	13*	0
Clc1ccc(-n2c(SCc3cccc4ccccc34)nnc2-c2ccccn2)cc1	-7	-2	-4	-2	2	.	.
O=C(NCCc1cccc(F)c1)c1cc2ccccn2n1	4	0	1	3	14*	12*	0
CCCCN(CC)CCNC(=O)c1cc2c(C)nc3ccccc3c2o1	0	0	5	2	17*	1	0
N/C(=N\OC(=O)COc1ccc(Cl)cc1Cl)c1ccncc1	0	0	5	4.0*	16*	21*	1
Cc1ccc(NC(=O)N2CCC(c3ccccc3)C2)cc1C (stereo unspecified)	6	0	3	3.6*	15*	19*	1
COc1cc(N)ccc1NC(=O)c1cc2ccccc2o1	5	0	4	1	17*	9	1
CC(=O)Nc1ccc(N=Nc2ccccc2)cc1	3	-1	5	4.2*	16*	15*	1
Clc1ccc(-c2nnc(-c3ccccc3Cl)o2)cc1	6	0	4	2	14*	19*	1
Cc1ccc(NC(=O)c2ccc3ncsc3c2)cc1S(=O)(=O)N(C)C	4	0	4	3	20*	14*	1
COc1ccc(C2CC(c3ccc4ccccc4c3)=NN2C(=O)CN2CCC(C(N)=O)CC2)cc1 (stereo unspecified)	4	-1	3	3	13*	5	0
O=C(NCCO)[C@H](Cc1ccccc1)NC1(C(=O)NCCN2CCOCC2)CCCCC1	.	-2	0	.	0	.	.
CCc1ccc(-c2cc(C(=O)N/N=C/c3ccccn3)[nH]n2)cc1	0	0	4	2	18*	3	0
COC(=O)[C@@]1(Cc2ccc(F)cc2)[C@H]2c3cc(C(=O)N(C)C)n(CCCNc4ncc(C(F)(F)F)cc4Cl)c3C[C@H]2CN1C(=O)c1ccccc1	-2	-1	-2	1	0	.	.
CCOC(=O)c1nc2ccccc2c(C)c1C	-2	-2	0	0	2	.	.
Cc1ccccc1-c1ccc2c(c1)[C@@H]1C[C@H](N(C)C(=O)Nc3ccccc3)[C@H]([C@H](C)O)CN1CC2	-3	0	-2	0	-1	.	.
SMILES	SMARCA2 act	ssDAF12 agonist	hcDAF12 agonist	DAX1 inh	hgDAF-12 ag	hgDAF12 conf	LXRb DAF12 ctr
C[C@@H]1[C@@H](O)C[C@@]2(C[C@H](O)c3ccccc3O2)O[C@H]1c1ccccc1	-2	-1	0	0	-1	.	.
O=C(c1cccs1)n1ccc2ccc(-c3ccc4ccn(C(=O)c5cccs5)c4c3)cc21	-1	0	4	1	0	.	.
CCOC(=O)N1CCN(C(=O)C[C@H]2C[C@@]3(C(=O)OC)C(=C[C@H](C(C)(C)C)O[C@@H]3C)N(CCc3ccc(OC)c(OC)c3)C2=O)CC1	-2	-1	0	0	0	.	.
N#CC1CC(c2ccccc2)Nc2cc(Cl)ccc2N1 (stereo unspecified)	3	1	6.0*	0	20*	13*	0
O=C(Nc1nc2ccsc2c(=O)s1)C1CCC1	2	-1	2	0	5	.	.
C[C@H]1[C@H](c2ccccc2)Oc2cccc(NCCc3ccccc3)c2S(=O)(=O)N1Cc1cccc(Cl)c1	-1	0	0	0	-1	.	.
c1csc(-c2ccc3ccccc3n2)c1	5	0	5	2	8	.	.
Cc1ccc(Nc2nc(-c3ccccc3)c(CC(=O)O)s2)cc1	0	0	2	2	14*	13*	0
COc1cc(C)nc(Oc2ccc(OCc3ccccc3)nn2)n1	1	0	0	0	0	.	.
Cc1ccccc1C(=O)NC1CCCCCCC1	1	1.0*	4	2	15*	12*	1
CCOC(=O)c1ccc(N2Cc3ccccc3C2=NC(=O)c2cccs2)cc1	0	-1	-1	2	1	.	.
COc1ccc(C(=O)Nc2nc3ccccc3s2)cc1OC	-1	0	3	3	19*	14*	1
COc1ccc(-c2c(C)nc3c(-c4ccccn4)cnn3c2N)cc1	6	0	5	3	14*	11*	1
COC(=O)C[C@H]1CC[C@H]2[C@@H](COc3ccc(NC(=O)Nc4ccccc4)cc3C(=O)N2C)O1	1	-1	-2	0	1	.	.
CCNC(=O)N(C)[C@H]1C[C@H]2c3[nH]c4c(-c5ccc6c(c5)OCO6)cccc4c3CCN2C(=O)[C@H]1[C@H](C)O	-5	-1	-2	1	0	.	.
C[C@H]1CN([C@@H](C)CO)S(=O)(=O)c2ccc(-c3ccccc3)cc2O[C@H]1CN(C)C(=O)C1CCC1	-7	-1	-1	0	-5	.	.
COc1cc(O)c(C(CC(=O)N2CCCC(C)C2)c2ccccc2)c(OC)c1 (stereo unspecified)	.	-1	1	.	2	.	.
O=c1/c(=C\c2ccc3c(c2)OCO3)sc2n1CCCN=2	2	0	3	3	19*	14*	1
Cc1ccc(C)c(NC(=O)C2CCCN2S(=O)(=O)c2cccc3cccnc23)c1 (stereo unspecified)	-1	-1	-3	-1	2	.	.
